In PMC7862700, “An all-to-all approach to the identification of sequence-specific readers for epigenetic DNA modifications on cytosine”:

What was measured:
Assay in all cases: DAPPL (digital affinity profiling via proximity ligation, sequencing); 10 mM Tris-HCl pH 7.5, 50 mM NaCl, 1 mM DTT, 4% glycerol, room temperature, 30 min; GST-TFs on glutathione beads, 16-mer random dsDNA library, 0.1% formaldehyde crosslink after washing; high values mean tight binding
FLI1 = target: T1, FLI1 (Homo sapiens, UniProt Q01543 1-452); details: protein: recombinant; tags: N-terminal GST; dsDNA, one strand shown
T1 sequence: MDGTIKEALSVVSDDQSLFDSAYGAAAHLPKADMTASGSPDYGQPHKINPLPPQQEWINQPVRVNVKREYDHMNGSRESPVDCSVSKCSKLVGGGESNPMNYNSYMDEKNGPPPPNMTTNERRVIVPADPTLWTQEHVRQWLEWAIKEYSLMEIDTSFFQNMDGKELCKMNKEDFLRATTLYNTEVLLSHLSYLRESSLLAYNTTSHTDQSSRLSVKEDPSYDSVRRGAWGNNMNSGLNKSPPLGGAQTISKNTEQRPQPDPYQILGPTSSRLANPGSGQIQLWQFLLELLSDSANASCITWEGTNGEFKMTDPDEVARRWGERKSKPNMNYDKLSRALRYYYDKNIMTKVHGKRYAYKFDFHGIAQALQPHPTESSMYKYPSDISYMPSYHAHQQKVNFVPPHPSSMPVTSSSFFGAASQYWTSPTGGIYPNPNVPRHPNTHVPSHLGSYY
How it was run: (§1)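 Human transcription factors carrying a GST fusion were produced in yeast, bound to glutathione beads, tagged with DNA barcodes and pooled together with a tag-only sample. Each pool was held with 200 nmole of a random double-stranded 16-mer DNA library in Tris/NaCl/DTT/glycerol buffer for 30 min at room temperature, then washed, crosslinked in 0.1% formaldehyde, proximity-ligated with BsaI/T4 ligase (1 h, 37 °C), PCR-amplified and sequenced on an Illumina NextSeq500. Binding signal is the read frequency of each hexamer for a given factor divided by its frequency in the tag-only sample.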

ELK1 = target: T2, ELK1 (Homo sapiens, UniProt P19419 1-428); details: protein: recombinant; tags: N-terminal GST; dsDNA, one strand shown
T2 sequence: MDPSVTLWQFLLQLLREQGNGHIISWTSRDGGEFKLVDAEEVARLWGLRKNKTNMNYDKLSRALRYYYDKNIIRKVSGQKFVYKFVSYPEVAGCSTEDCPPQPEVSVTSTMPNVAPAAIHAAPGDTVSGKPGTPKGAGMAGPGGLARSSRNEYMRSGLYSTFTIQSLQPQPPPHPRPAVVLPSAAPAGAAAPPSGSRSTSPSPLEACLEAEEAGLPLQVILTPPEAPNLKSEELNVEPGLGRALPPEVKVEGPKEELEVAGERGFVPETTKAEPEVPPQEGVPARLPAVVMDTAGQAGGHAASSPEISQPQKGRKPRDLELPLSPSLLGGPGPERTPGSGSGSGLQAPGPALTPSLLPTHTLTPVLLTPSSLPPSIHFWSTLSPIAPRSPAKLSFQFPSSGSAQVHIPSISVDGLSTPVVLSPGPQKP
How it was run: as §1

GABPA = target: T3, GABPA (Homo sapiens, UniProt Q06546 1-454); details: protein: recombinant; tags: N-terminal GST; dsDNA, one strand shown
T3 sequence: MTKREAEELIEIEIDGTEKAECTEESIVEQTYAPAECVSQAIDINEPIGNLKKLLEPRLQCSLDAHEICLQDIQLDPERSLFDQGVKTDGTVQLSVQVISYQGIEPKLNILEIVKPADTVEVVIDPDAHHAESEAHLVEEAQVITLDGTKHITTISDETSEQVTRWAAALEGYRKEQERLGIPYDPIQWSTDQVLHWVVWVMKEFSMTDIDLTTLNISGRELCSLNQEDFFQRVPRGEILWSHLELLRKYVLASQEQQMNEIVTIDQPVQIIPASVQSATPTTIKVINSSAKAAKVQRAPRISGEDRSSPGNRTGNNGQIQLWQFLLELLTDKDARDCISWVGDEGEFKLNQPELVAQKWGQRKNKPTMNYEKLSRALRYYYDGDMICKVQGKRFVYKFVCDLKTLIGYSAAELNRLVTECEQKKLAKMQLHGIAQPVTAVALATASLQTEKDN
How it was run: as §1

ERG = target: T4, ERG (Homo sapiens, UniProt P11308 1-479); details: protein: recombinant; tags: N-terminal GST; dsDNA, one strand shown
T4 sequence: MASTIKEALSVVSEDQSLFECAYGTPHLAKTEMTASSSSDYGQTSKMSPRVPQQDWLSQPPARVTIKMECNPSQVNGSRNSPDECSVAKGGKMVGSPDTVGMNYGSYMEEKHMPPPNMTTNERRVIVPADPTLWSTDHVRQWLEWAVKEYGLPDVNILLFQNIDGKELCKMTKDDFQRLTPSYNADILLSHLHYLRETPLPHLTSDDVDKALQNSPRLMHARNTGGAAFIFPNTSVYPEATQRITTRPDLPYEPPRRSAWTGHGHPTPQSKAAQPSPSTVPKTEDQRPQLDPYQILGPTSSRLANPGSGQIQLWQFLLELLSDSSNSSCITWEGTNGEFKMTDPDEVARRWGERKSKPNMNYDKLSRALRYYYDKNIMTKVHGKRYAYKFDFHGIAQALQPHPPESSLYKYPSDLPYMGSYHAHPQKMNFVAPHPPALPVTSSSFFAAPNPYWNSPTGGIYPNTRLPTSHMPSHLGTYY
How it was run: as §1

ELF1 = ELF1 (Homo sapiens, UniProt P32519 1-619); details: protein: recombinant; tags: N-terminal GST; dsDNA, one strand shown
How it was run: as §1

EHF = target: T5, EHF (Homo sapiens, UniProt Q9NZC4 1-300); details: protein: recombinant; tags: N-terminal GST; dsDNA, one strand shown
T5 sequence: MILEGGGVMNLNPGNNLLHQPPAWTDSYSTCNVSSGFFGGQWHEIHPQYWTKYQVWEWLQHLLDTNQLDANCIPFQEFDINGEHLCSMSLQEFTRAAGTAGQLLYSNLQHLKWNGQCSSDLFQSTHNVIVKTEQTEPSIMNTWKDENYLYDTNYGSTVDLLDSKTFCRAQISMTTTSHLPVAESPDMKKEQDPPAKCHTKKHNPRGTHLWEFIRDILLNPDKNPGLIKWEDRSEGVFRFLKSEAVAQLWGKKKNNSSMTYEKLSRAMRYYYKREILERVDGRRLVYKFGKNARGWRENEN
How it was run: as §1

SPI1 = SPI1 (Homo sapiens, UniProt P17947 1-270); details: protein: recombinant; tags: N-terminal GST; dsDNA, one strand shown
How it was run: as §1

SPIB = SPIB (Homo sapiens, UniProt Q01892 1-262); details: protein: recombinant; tags: N-terminal GST; dsDNA, one strand shown
How it was run: as §1

ELK3 = target: T6, ELK3 (Homo sapiens, UniProt P41970 1-407); details: protein: recombinant; tags: N-terminal GST; dsDNA, one strand shown
T6 sequence: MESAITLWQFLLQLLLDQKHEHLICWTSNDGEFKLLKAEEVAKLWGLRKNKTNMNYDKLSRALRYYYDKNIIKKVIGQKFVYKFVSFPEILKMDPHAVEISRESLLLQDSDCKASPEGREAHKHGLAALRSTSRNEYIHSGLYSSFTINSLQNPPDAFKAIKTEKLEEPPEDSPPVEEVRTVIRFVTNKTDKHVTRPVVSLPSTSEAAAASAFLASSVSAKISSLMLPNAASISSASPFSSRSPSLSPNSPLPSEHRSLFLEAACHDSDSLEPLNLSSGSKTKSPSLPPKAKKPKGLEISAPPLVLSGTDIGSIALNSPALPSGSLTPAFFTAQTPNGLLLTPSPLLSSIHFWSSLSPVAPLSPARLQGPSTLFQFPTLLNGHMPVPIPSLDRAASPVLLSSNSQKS
How it was run: as §1

FEV = target: T7, FEV (Homo sapiens, UniProt Q99581 1-238); details: protein: recombinant; tags: N-terminal GST; dsDNA, one strand shown
T7 sequence: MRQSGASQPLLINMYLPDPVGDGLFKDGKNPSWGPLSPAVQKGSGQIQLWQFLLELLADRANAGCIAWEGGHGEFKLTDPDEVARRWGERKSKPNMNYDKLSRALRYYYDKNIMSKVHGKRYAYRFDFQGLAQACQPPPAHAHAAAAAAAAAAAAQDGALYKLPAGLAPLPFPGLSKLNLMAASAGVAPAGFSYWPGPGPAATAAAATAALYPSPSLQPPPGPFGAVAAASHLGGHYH
How it was run: as §1

ETV5 = ETV5 (Homo sapiens, UniProt P41161 1-510); details: protein: recombinant; tags: N-terminal GST; dsDNA, one strand shown
How it was run: as §1

HSF1 = HSF1 (Homo sapiens, UniProt Q00613 1-529); details: protein: recombinant; tags: N-terminal GST; chain copies: 3; dsDNA, one strand shown
How it was run: as §1

SPIC = target: T8, SPIC (Homo sapiens, UniProt Q8N5J4 1-248); details: protein: recombinant; tags: N-terminal GST; dsDNA, one strand shown
T8 sequence: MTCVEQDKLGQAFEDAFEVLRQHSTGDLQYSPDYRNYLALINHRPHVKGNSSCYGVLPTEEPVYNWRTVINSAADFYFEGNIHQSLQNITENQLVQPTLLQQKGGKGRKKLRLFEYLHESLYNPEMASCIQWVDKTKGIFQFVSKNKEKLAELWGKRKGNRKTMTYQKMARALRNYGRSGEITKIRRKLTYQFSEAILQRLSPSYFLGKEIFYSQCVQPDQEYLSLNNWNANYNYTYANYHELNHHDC
How it was run: as §1

ELF4 = ELF4 (Homo sapiens, UniProt Q99607 1-663); details: protein: recombinant; tags: N-terminal GST; dsDNA, one strand shown
How it was run: as §1

ELK4 = target: T9, ELK4 (Homo sapiens, UniProt P28324-2 1-405); details: protein: recombinant; tags: N-terminal GST; dsDNA, one strand shown
T9 sequence: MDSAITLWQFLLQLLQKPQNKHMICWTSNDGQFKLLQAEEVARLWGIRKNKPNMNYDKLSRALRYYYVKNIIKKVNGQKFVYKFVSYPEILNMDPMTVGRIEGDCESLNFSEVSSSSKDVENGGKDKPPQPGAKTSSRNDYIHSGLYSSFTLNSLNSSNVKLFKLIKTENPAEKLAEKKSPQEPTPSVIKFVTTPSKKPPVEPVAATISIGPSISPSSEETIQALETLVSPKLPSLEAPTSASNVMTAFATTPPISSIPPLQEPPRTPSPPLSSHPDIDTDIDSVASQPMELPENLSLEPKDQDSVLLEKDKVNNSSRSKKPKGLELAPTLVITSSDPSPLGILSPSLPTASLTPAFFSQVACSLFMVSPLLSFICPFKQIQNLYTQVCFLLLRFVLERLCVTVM
How it was run: as §1

ETV2 = target: T10, ETV2 (Homo sapiens, UniProt O00321 1-342); details: protein: recombinant; tags: N-terminal GST; dsDNA, one strand shown
T10 sequence: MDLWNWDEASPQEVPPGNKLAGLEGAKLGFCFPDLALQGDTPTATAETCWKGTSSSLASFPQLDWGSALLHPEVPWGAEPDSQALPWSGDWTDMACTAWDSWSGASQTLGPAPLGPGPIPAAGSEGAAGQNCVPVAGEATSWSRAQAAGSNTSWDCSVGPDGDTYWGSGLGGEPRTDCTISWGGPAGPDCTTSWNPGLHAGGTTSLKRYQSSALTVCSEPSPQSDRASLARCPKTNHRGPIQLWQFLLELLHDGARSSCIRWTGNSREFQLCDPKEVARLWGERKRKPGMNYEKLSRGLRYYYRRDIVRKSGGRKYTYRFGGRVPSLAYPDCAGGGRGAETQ
How it was run: as §1

CRX = CRX (Homo sapiens, UniProt O43186 1-299); details: protein: recombinant; tags: N-terminal GST; dsDNA, one strand shown
How it was run: as §1

ETV1 = ETV1 (Homo sapiens, UniProt P50549 1-477); details: protein: recombinant; tags: N-terminal GST; dsDNA, one strand shown
How it was run: as §1

Chain of ELF1 (P32519 whole entry): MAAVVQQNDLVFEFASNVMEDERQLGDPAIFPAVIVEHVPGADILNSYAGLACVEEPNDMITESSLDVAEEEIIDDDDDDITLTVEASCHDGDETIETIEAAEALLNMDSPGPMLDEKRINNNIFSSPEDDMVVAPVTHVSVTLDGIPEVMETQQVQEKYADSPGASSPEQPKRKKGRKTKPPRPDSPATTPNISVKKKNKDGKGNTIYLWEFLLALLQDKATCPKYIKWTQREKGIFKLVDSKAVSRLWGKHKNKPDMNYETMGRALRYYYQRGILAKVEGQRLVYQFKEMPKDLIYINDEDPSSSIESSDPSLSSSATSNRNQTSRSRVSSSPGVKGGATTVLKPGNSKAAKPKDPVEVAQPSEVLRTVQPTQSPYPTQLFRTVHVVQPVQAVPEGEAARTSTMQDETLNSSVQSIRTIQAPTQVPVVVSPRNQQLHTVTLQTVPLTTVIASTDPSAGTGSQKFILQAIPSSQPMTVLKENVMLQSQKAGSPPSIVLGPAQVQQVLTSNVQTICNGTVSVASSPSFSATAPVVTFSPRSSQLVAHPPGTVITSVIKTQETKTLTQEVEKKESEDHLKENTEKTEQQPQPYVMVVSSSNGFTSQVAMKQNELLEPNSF
Chain of ETV5 (P41161 whole entry): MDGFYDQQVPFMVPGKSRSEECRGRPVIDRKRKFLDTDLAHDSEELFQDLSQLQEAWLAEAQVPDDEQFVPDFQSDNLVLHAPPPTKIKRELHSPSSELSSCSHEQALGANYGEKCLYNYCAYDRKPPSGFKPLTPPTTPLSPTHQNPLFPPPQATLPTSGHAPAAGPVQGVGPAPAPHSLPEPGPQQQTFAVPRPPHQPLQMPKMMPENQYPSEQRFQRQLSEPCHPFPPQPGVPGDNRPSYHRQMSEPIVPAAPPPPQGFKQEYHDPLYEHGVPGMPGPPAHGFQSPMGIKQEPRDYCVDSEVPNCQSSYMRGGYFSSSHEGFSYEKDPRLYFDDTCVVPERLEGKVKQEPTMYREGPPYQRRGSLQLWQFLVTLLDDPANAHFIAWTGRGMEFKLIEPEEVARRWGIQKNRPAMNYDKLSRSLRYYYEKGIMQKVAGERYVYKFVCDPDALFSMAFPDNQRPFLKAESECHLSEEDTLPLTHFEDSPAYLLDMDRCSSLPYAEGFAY
Chain of ELF4 (Q99607 whole entry): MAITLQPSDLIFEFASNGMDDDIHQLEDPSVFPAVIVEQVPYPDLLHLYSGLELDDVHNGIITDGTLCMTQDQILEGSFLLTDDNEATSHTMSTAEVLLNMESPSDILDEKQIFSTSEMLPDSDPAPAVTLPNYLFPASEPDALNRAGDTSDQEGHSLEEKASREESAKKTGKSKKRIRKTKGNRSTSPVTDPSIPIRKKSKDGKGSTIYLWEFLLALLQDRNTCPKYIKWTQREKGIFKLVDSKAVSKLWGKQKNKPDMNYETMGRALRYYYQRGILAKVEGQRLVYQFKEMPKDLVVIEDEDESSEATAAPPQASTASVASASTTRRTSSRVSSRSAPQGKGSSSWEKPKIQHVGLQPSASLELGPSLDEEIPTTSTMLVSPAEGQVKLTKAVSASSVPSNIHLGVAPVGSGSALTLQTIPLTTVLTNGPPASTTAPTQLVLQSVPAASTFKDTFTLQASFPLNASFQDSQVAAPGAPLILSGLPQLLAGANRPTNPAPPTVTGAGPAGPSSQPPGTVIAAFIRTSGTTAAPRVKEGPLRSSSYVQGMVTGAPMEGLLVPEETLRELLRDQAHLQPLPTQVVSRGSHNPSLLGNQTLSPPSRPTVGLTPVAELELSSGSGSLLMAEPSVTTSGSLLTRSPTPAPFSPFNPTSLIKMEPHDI
Chain of HSF1 (Q00613 whole entry): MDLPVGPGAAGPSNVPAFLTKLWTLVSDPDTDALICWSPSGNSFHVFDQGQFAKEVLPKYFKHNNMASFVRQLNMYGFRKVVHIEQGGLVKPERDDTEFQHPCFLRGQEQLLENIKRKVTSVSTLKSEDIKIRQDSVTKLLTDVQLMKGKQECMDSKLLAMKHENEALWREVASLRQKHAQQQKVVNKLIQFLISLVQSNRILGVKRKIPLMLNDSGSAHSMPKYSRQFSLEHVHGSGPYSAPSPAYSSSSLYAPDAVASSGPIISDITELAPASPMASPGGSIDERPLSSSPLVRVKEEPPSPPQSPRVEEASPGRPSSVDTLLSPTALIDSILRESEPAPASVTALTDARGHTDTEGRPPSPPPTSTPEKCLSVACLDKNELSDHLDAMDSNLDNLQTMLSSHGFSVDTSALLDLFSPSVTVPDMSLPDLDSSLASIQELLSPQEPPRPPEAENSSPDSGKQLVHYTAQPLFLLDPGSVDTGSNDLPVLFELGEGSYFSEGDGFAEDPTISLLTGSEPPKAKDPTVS
Chain of SPIB (Q01892 whole entry): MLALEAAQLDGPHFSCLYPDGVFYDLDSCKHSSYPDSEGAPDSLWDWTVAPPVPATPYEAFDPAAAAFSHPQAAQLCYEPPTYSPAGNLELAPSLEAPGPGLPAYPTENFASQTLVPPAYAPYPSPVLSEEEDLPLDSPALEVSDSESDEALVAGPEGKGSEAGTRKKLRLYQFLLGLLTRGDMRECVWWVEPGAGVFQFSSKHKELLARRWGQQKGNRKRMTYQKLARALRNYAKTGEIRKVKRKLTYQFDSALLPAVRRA
Chain of ETV1 (P50549 whole entry): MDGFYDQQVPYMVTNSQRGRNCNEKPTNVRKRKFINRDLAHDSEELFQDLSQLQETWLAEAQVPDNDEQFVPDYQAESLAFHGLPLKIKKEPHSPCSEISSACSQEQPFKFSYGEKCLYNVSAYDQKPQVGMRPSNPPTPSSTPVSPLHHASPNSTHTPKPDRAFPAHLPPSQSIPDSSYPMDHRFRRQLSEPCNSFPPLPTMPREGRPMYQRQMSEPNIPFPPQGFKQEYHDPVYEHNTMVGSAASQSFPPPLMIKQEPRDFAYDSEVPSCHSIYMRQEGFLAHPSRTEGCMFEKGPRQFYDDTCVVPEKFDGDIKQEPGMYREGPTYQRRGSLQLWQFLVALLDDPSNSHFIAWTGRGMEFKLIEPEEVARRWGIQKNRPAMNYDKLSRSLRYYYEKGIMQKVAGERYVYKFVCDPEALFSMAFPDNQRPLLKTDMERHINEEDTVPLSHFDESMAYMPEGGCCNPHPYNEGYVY
Chain of CRX (O43186 whole entry): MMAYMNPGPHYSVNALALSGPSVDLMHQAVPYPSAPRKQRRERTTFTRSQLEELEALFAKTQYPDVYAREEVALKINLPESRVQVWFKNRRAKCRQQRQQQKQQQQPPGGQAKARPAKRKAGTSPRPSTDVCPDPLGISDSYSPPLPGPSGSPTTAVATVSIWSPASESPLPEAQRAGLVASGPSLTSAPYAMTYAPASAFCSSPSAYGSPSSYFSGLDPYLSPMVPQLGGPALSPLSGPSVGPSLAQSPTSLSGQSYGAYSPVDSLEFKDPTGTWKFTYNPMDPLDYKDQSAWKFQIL

Row | Sequence | binding signal (FLI1) | binding signal (ELK1) | binding signal (GABPA) | binding signal (ERG) | binding signal (ELF1) | binding signal (EHF) | binding signal (SPI1) | binding signal (SPIB) | binding signal (ELK3) | binding signal (FEV) | binding signal (ETV5) | binding signal (HSF1) | binding signal (SPIC) | binding signal (ELF4) | binding signal (ELK4) | binding signal (ETV2) | binding signal (CRX) | binding signal (ETV1)
1 | TTTGGC | 1.33 fold enrichment (6-mer frequency, TF over GST control) | 1.27 fold enrichment (6-mer frequency, TF over GST control) | 1.25 fold enrichment (6-mer frequency, TF over GST control) | 1.12 fold enrichment (6-mer frequency, TF over GST control) | 1.27 fold enrichment (6-mer frequency, TF over GST control) | 1.2 fold enrichment (6-mer frequency, TF over GST control) | 1.22 fold enrichment (6-mer frequency, TF over GST control) | 1.29 fold enrichment (6-mer frequency, TF over GST control) | 1.1 fold enrichment (6-mer frequency, TF over GST control) | 1.27 fold enrichment (6-mer frequency, TF over GST control) | 1.32 fold enrichment (6-mer frequency, TF over GST control) | 1.23 fold enrichment (6-mer frequency, TF over GST control) | 1.45 fold enrichment (6-mer frequency, TF over GST control) | 1.26 fold enrichment (6-mer frequency, TF over GST control) | 1.23 fold enrichment (6-mer frequency, TF over GST control) | 1.31 fold enrichment (6-mer frequency, TF over GST control) | 1.49 fold enrichment (6-mer frequency, TF over GST control) | 1.22 fold enrichment (6-mer frequency, TF over GST control)
2 | TCCACC | 1.22 fold enrichment (6-mer frequency, TF over GST control) | 1.18 fold enrichment (6-mer frequency, TF over GST control) | 1.21 fold enrichment (6-mer frequency, TF over GST control) | 1.19 fold enrichment (6-mer frequency, TF over GST control) | 1.2 fold enrichment (6-mer frequency, TF over GST control) | 1.28 fold enrichment (6-mer frequency, TF over GST control) | 1.19 fold enrichment (6-mer frequency, TF over GST control) | 1.3 fold enrichment (6-mer frequency, TF over GST control) | 1.18 fold enrichment (6-mer frequency, TF over GST control) | 1.3 fold enrichment (6-mer frequency, TF over GST control) | 1.16 fold enrichment (6-mer frequency, TF over GST control) | 1.13 fold enrichment (6-mer frequency, TF over GST control) | 1.03 fold enrichment (6-mer frequency, TF over GST control) | 1.19 fold enrichment (6-mer frequency, TF over GST control) | 1.19 fold enrichment (6-mer frequency, TF over GST control) | 1.27 fold enrichment (6-mer frequency, TF over GST control) | 1.04 fold enrichment (6-mer frequency, TF over GST control) | 1.13 fold enrichment (6-mer frequency, TF over GST control)
